Data taken from PubChem BioAssay AID1159580 (chemical genetic matrix, 2015).
Where “and” joins values, the source holds several entries; their conditions need not be identical. Equal values may be shown once. Hit rate of the full screen: of about 5,500 compounds, about 2,000 (36%) were called active. Inconclusive results (about 18%) are left out. Rule as the data show it: active = normalized growth mostly below about 0.91 (no sharp cut-off); inconclusive = no clear call, values can overlap the other calls; inactive = mostly above about 0.92. Some of the results follow.

Experiment: chemical genetic growth profiling, strain panel (AID 1159580);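 also: tested at 20 µM; growth read once vehicle control cultures reached saturation at 30 °C; 1 = growth at the plate median or of vehicle wells; lower values mean less growth of the strain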
Conditions: S. cerevisiae deletion strains, growth OD

Measured: normalized growth

Cc1cc(N)c2ccccc2[n+]1CCCCCCCCCC[n+]1c(C)cc(N)c2ccccc21
active: locus YAL013W, strain DEP1, stronger effect = lower value 0.0603 | locus YAL021C, strain ccr4, stronger effect = lower value 0.0693 | locus YAL026C, strain drs2, stronger effect = lower value 0.0714 | locus YAL030W, strain snc1, stronger effect = lower value 0.0625 | locus YAL040C, strain CLN3, stronger effect = lower value 0.0761 | locus YBL061C, strain skt5, stronger effect = lower value 0.066 | locus YBR009C, strain hhf1, stronger effect = lower value 0.0696 | locus YBR021W, strain FUR4, stronger effect = lower value 0.0907 | locus YBR023C, strain chs3, stronger effect = lower value 0.0647 | locus YBR171W, strain sec66, stronger effect = lower value 0.0836 | locus YBR229C, strain ROT2, stronger effect = lower value 0.0499 | locus YBR231C, strain swc5, stronger effect = lower value 0.0655 | locus YBR279W, strain paf1, stronger effect = lower value 0.105 | locus YCL011C, strain gbp2, stronger effect = lower value 0.0611 | locus YCL016C, strain dcc1, stronger effect = lower value 0.0686 | locus YCL029C, strain bik1, stronger effect = lower value 0.0664 | locus YCL061C, strain MRC1 (second series), stronger effect = lower value 0.0482 | locus YCL061C, strain MRC1, stronger effect = lower value 0.0691 | locus YCL069W, strain vba3, stronger effect = lower value 0.0657 | locus YCR088W, strain abp1, stronger effect = lower value 0.0654 | locus YDL005C, strain med2, stronger effect = lower value 0.0789 | locus YDL035C, strain GPR1, stronger effect = lower value 0.0543 | locus YDL040C, strain nat1, stronger effect = lower value 0.0635 | locus YDL074C, strain BRE1, stronger effect = lower value 0.0853 | locus YDL101C, strain DUN1, stronger effect = lower value 0.0584 | locus YDL134C, strain PPH21, stronger effect = lower value 0.0503 | locus YDL185W, strain tfp1, stronger effect = lower value 0.0607 | locus YDL192W, strain arf1, stronger effect = lower value 0.0659 | locus YDR001C, strain nth1, stronger effect = lower value 0.0643 | locus YDR069C, strain doa4, stronger effect = lower value 0.0664 | locus YDR101C, strain arx1, stronger effect = lower value 0.0626 | locus YDR137W, strain rgp1, stronger effect = lower value 0.0886 | locus YDR150W, strain NUM1, stronger effect = lower value 0.0524 | locus YDR159W, strain sac3, stronger effect = lower value 0.0966 | locus YDR162C, strain NBP2, stronger effect = lower value 0.0484 | locus YDR195W, strain ref2 0.14 | locus YDR297W, strain sur2, stronger effect = lower value 0.0628 | locus YDR318W, strain mcm21, stronger effect = lower value 0.0702 | locus YDR334W, strain swr1, stronger effect = lower value 0.0697 | locus YDR335W, strain msn5, stronger effect = lower value 0.0637 | locus YDR363W, strain ESC2, stronger effect = lower value 0.0798 | locus YDR388W, stronger effect = lower value 0.0589 | locus YDR392W, strain spt3, stronger effect = lower value 0.104 | locus YDR502C, strain sam2, stronger effect = lower value 0.066 | locus YEL003W, strain gim4, stronger effect = lower value 0.0587 | locus YEL037C, strain rad23, stronger effect = lower value 0.06 | locus YEL061C, strain CIN8 (second series), stronger effect = lower value 0.066 | locus YEL061C, strain CIN8, stronger effect = lower value 0.0508 | locus YER002W, strain NOP16, stronger effect = lower value 0.0717 | locus YER015W, strain faa2, stronger effect = lower value 0.064 | locus YER016W, strain bim1, stronger effect = lower value 0.0649 | locus YER110C, stronger effect = lower value 0.0798 | locus YER111C, strain swi4, stronger effect = lower value 0.0774 | locus YER155C, strain BEM2 (second series), stronger effect = lower value 0.0923 | locus YER155C, strain BEM2, stronger effect = lower value 0.0729 | locus YER167W, strain BCK2, stronger effect = lower value 0.0524 | locus YFR010W, strain ubp6, stronger effect = lower value 0.0738 | locus YGL078C, strain dbp3, stronger effect = lower value 0.0809 | locus YGL086W, strain mad1, stronger effect = lower value 0.0599 | locus YGL167C, strain pmr1, stronger effect = lower value 0.0819 | locus YGL173C, strain kem1, stronger effect = lower value 0.0682 | locus YGL227W, strain vid30, stronger effect = lower value 0.0671 | locus YGL240W, strain doc1, stronger effect = lower value 0.0823 | locus YGL248W, strain PDE1, stronger effect = lower value 0.0477 | locus YGL253W, strain hxk2, stronger effect = lower value 0.0575 | locus YGR078C, strain PAC10, stronger effect = lower value 0.0515 and 0.0686 | locus YGR135W, strain pre9, stronger effect = lower value 0.0652 | locus YGR229C, strain SMI1, stronger effect = lower value 0.0559 | locus YGR252W, strain gcn5, stronger effect = lower value 0.156 | locus YHR013C, strain ard1, stronger effect = lower value 0.116 | locus YHR027C, strain rpn1, stronger effect = lower value 0.0661 | locus YHR030C, strain SLT2, stronger effect = lower value 0.0523 | locus YHR079C, strain IRE1 (second series), stronger effect = lower value 0.0634 | locus YHR094C, strain hxt1, stronger effect = lower value 0.0669 | locus YHR129C, strain ARP1, stronger effect = lower value 0.087 | locus YHR142W, strain chs7, stronger effect = lower value 0.0778 | locus YHR200W, strain rpn10, stronger effect = lower value 0.0666 | locus YIL066C, strain RNR3, stronger effect = lower value 0.0524 | locus YIL073C, strain SPO22, stronger effect = lower value 0.118 | locus YIL125W, strain kgd1, stronger effect = lower value 0.0847 | locus YIR030C, strain dcg1, stronger effect = lower value 0.0641 | locus YJL092W, strain hpr5, stronger effect = lower value 0.062 | locus YJL095W, strain BCK1 (second series), stronger effect = lower value 0.0654 | locus YJL095W, strain BCK1, stronger effect = lower value 0.0618 | locus YJL115W, strain asf1, stronger effect = lower value 0.0762 | locus YJL129C, strain trk1, stronger effect = lower value 0.0876 | locus YJL134W, strain LCB3, stronger effect = lower value 0.0487 | locus YJL154C, strain vps35, stronger effect = lower value 0.0637 | locus YJL164C, strain tpk1, stronger effect = lower value 0.0693 | locus YJL166W, strain qcr8, stronger effect = lower value 0.0646 | locus YJL168C, strain set2, stronger effect = lower value 0.064 | locus YJL187C, strain SWE1 (second series), stronger effect = lower value 0.0504
